MCF10A rereplic = induces DNA re-replication in MCF 10a normal breast cells. Potency, µM (top dose mostly 46.1 µM), inactives show top-dose activity, positive = re-replication, most hits filed as activators. 2.9% of 350,000 active. MCF 10A DNA re-replication, Hoechst nuclear intensity, 48 h. AID 624296; note: % of control where 0% means no effect; nearly all actives have a fitted effect of over 50% in size
VP16 counter = inhibits Gal4-VP16 luciferase reporter, ROR gamma counter-screen | AID 2546 | Drosophila S2 Gal4-VP16 UAS-luciferase, luminescence, 20 h | 3.5% of 310,000 active | Potency, µM (highest dose often 53.6 µM), for the others: at the highest dose activity, negative = inhibition, most hits filed as inhibitors;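 note: Gal4-VP16 expression switched on by copper sulfate through the metallothionein promoter; % is set by controls: 0 for no effect and ±100 for the full control effect; nearly all actives have a fitted effect of over 50% in size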
ELG1 DNA repair = blocks ELG1-dependent DNA repair in HEK293T cells | HEK293T ELG1-luciferase reporter, luminescence, 16 h; DNA damage induced by 5-fluorouridine | Potency, µM (doses to about 46.1 µM), for the others: at the top dose activity change, negative = inhibition, usual class: inhibitors | 2.3% of 330,000 active | AID 504467; note: % is set by controls: 0 for no effect and ±100 for the full control effect; nearly all actives have a fitted effect of over 55% in size
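Step one: seed 2,000 cells per well. Step two: pin-transfer compound or DMSO alongside 5-fluorouridine. Step three: incubate 16 hr, 37 °C, 5% CO2. Step four: add ONE-Glo, wait 30 min, read luminescence.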
RORgamma inh = inhibitors of mouse ROR gamma transcriptional activity; P51450; Drosophila S2 Gal4-RORgamma UAS-luciferase reporter, 20 h; Potency, µM (top dose mostly 53.6 µM), without a hit: at the top dose activity change, negative = inhibition, hits mostly inhibitors; 5.4% of 310,000 active; AID 2551; note: % is set by controls: 0 for no effect and ±100 for the full control effect; nearly all actives have a fitted effect of over 60% in size
Target sequence (P51450 whole entry, looked up, the tested form may be a part): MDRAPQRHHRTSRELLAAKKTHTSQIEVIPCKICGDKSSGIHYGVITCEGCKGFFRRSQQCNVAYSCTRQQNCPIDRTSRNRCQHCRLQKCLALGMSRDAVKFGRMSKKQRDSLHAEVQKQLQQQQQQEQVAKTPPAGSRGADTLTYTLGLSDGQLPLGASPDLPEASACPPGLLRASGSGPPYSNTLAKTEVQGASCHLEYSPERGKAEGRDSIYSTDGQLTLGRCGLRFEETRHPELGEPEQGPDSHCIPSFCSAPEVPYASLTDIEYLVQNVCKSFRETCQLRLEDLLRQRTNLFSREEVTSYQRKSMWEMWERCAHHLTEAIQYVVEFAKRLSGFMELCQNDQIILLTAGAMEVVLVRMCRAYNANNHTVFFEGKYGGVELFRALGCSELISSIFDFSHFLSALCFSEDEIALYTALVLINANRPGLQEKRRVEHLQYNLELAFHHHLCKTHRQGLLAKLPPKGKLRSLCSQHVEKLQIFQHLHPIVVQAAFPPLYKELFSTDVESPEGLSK
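Using a luciferase readout, inhibitors were identified by reduced reporter activity in Drosophila cells coexpressing a copper-inducible Gal4–ROR gamma fusion and UAS-driven Photinus luciferase, incubated 20 hr after 700 uM copper sulfate.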
SW480 rereplic = DNA re-replication induction in SW480 cells | Potency, µM (doses to about 46.1 µM), without a hit: at the top dose re-replication activation, usual class: activators | SW480 DNA re-replication, Hoechst DNA content imaging, 48 h | 1.8% of 340,000 active | AID 624297; note: % of control where 0% means no effect; nearly all actives have a fitted effect of over 55% in size
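First, 250 cells per well were seeded. Next, compound or vehicle (23 nL) was pinned in, plates sat 48 hr at 37 C. Finally Hoechst was added for 40 min before fluorescence scanning.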
* marks the source's active call; other numbers are inactive results; ? = inconclusive; . = not tested or not shown; [ ] = dose if it differs, or a comment. Compounds with a hit are over-represented: about 10% of the library has one in this group of screens. Calls come from the whole dose curve; as a rule, active = well fitted curve in the direction sought with a large enough effect; inconclusive = small, poorly fitted or top-dose-only effect, or another doubt; inactive = no such curve, though single readings can be large; an effect the other way counts as inactive or inconclusive. Potency is the fitted concentration of half-maximal effect.

SMILES | MCF10A rereplic | VP16 counter | ELG1 DNA repair | RORgamma inh | SW480 rereplic
O=C(Oc1ccc2[nH]cc(CCN3C(=O)c4ccccc4C3=O)c2c1)c1ccco1 | 11.6µM* | -5.3% | ? | 14.3% | -8.1%
CC(=O)c1ccc(NC(=O)N2CCN(c3cccc(Cl)c3)CC2)cc1 | ? | . | ? | ? | -1.2%
COc1cccc(-c2coc3cc4oc(=O)c(CCC(=O)O)c(C)c4cc23)c1 | 19.7% | 12.6µM* | 14.6% | -8.6% | 1.0%
COc1ccc(Cc2nnc(SCC(=O)NC3CCCC3)o2)cc1 | -1.0% | ? | 1.4% | 45.0% | -3.2%
CCOCCCN(Cc1cc2cc(C)cc(C)c2[nH]c1=O)C(=O)N(CC)CC | 1.2% | 15.7%[0.365 µM] | -6.0% | -30.3% | -2.3%
COc1cc(NC(=S)N2CCN(Cc3ccccc3)CC2)cc(OC)c1 | -1.4% | ? | -0.3% | ? | 5.4%
CCOC(=O)c1c(-c2cccs2)csc1NC(=O)CN1CC(C)OC(C)C1 (stereo unspecified) | 20.6µM* | 5.6% | ? | -3.8% | ?
CCc1nnc(NC(=O)CSc2nc(C)nc3c2c(=O)n(C)c(=O)n3C)s1 | -39.3% | 4.0% | 2.3% | 31.5% | -12.7%
O=C(O)COc1ccc(/C=N/NC(=O)c2cn(-c3ccccc3)nc2-c2ccccc2)cc1 | 8.6% | -3.9% | -1.8% | 4.7% | -0.3%
COc1ccc(C(=O)C2CCCN(C(=O)c3noc4c3CCCC4)C2)cc1F (stereo unspecified) | -26.4% | -17.8% | ? | 38.2% | 1.0%[1.84 µM]
COc1ccc(S(=O)(=O)N(Cc2nc3ccccc3c(=O)[nH]2)C2CCCC2)cc1 | ? | 12.6% | ? | ? | -1.2%
COc1ccc(-n2c(C)nc3c(cnn3-c3ccc(Cl)cc3)c2=O)cc1 | -0.5% | ? | 18.4µM* | -23.3% | 3.1%
COc1cccc2cc(/C(C)=N/Nc3nc(-c4cc(C)ccc4C)cs3)c(=O)oc12 | 0.4% | -5.5% | 6.5% | 0.794µM* | -1.0%
Cc1cc(-c2csc(NC(=O)c3cc4ccccc4o3)n2)c(C)n1C | 6.8% | -0.3% | ? | 15.8% | -1.1%
COc1ccc(NC(=S)N/C(=N/S(=O)(=O)c2ccc(C)cc2)c2ccccc2)cc1 | -20.5% | -26.2% | ? | -89.3% | -32.9%
Cc1nn2c(C(F)(F)F)cc(-c3ccc(Cl)cc3)nc2c1C(=O)N1CCOCC1 | 16.2% | 12.7% | 16.4µM* | -10.9% | -5.2%
CSc1n[nH]c2nc3c(c(=O)n12)C1(CCCCC1)Cc1ccccc1-3 | ? | -18.9% | 4.4% | -42.7% | ?
Cc1cc(N2CCCC2=O)ccc1S(=O)(=O)NC1CCCCC1 | -9.5% | ? | ? | ? | 0.9%
COc1ccc(NC(=O)N2CC3(CCN(C(=O)c4ccc(OC)cc4)CC3)C2)cc1 | . | 10.3% | . | -18.5% | .
O=C(CN1CCN(c2ccc(O)cc2)CC1)Nc1ccc(SC(F)F)cc1 | ? | ? | 9.2µM* | ? | 17.4%
COc1ccc(C(C(=O)NCc2ccccc2)N(Cc2ccco2)C(=O)c2snc(C(N)=O)c2N)cc1OC (stereo unspecified) | -5.3% | 6.3% | 14.6µM* | 1.3% | -1.7%
CC(/C=C/c1ccccc1)=N\NC(N)=S | -3.7% | 2.24µM* | ? | 0.562µM* | 4.5%
Cc1sc2nc(COC(=O)c3ccc(O)cc3)[nH]c(=O)c2c1C | -3.8% | 3.6% | 0.0% | -17.7% | 2.9%
CC(C)(C)c1ccc(-c2n[nH]c(=S)n2Cc2ccccc2)cc1 | ? | 7.08µM* | 0.0% | 2.24µM* | -6.9%
CC(C)CC1NC(=O)C(CCCN)NC(=O)C(C(C)C)NC(=O)C2CCCN2C(=O)C(Cc2ccccc2)NC(=O)C(CC(C)C)NC(=O)C(CCCN)NC(=O)C(C(C)C)NC(=O)C2CCCN2C(=O)C(Cc2ccccc2)NC1=O (stereo unspecified) | ? | 0.282µM* | . | 0.0891µM* | -7.3%
SMILES | MCF10A rereplic | VP16 counter | ELG1 DNA repair | RORgamma inh | SW480 rereplic
C/C(=N\Nc1nc2ccccc2[nH]1)c1ccccn1 | . | -70.1% | ? | 2.51µM* | .
CN1CCC(N(C)C(=O)c2ccccc2F)CC1 | -0.1% | -6.1% | -0.3% | 16.5%[1.91 µM] | 3.9%
Cc1ccc2nc(-c3cccc(SC4CCCCC4)c3)c(NCc3ccccc3)n2c1 | 18.4µM* | . | 25.9µM* | . | ?
C=CCn1c(SCC(=O)Nc2cccc(S(N)(=O)=O)c2)nc2sc(C)c(C)c2c1=O | 14.9% | . | ? | . | -5.4%
CC(=O)N1c2ccc(S(=O)(=O)N3CCC(C(=O)N4CCN(c5ccc(Cl)cc5)CC4)CC3)cc2CC1C (stereo unspecified) | 4.1% | -8.7% | -23.6% | ? | -23.1%
CCOC(=O)c1c(-c2ccc(-c3ccccc3)cc2)csc1NC(=O)CNCCN(C)C | 17.4% | 1.58µM* | -14.4% | 0.631µM* | ?
Cc1cc(C)c(C#N)c(SCc2ccccc2)n1 | -1.4% | -4.4% | ? | 63.7% | -1.9%
Cc1nc(NCCc2ccc(S(N)(=O)=O)cc2)c2c(C)c(C)sc2n1 | 8.7% | 10µM* | 13µM* | 10µM* | 3.3%
CCCCC(=O)NC(=S)Nc1cccc(NC(=O)CC)c1 | -0.1% | -5.2% | -29.5% | ? | 1.3%
COCCCNC(=S)NC1CC2CCCC(C1)N2Cc1cccs1 (stereo unspecified) | ? | -1.6% | 1.7% | 10µM* | 2.2%
CN1CCN(c2ncc3nc(-c4cc(F)cc(F)c4)c(=O)n(CCC#N)c3n2)CC1 | . | 2.6% | . | -7.0% | .
C#CCOCCOCCOCCNc1nc(N2CCN(C(=O)[C@H](CCC(=O)O)n3cc(C(N)CC(C)C)nn3)CC2)nc(N2CCN(C(=O)[C@H](CCC(=O)O)n3cc(C(N)[C@H](C)CC)nn3)CC2)n1 (stereo partly specified) | 2.6% | -1.1% | 9.5% | -28.8% | 19.3%
CC(/C=C1\SC(=S)N(CCC(=O)Nc2ccc(O)cc2)C1=O)=C\c1ccccc1 | 25.7% | 14.1µM* | -12.1% | 14.1µM* | ?
Cc1cc(C)c(NC(=O)CSc2ccc(-c3ccccn3)nn2)c(C)c1 | 11.2% | 0.0% | -24.4% | -12.0% | 9.0%
Cc1cccc(NC(=S)NC2CC3CCCC(C2)N3Cc2cccs2)c1 (stereo unspecified) | 8.7% | ? | -8.8% | 5.01µM* | 22.0%
Cc1cc(C)nc(SCC(=O)N(C)CC(=O)Nc2c(Cl)cccc2Cl)n1 | 28.8% | . | 2.9% | . | ?
CCCCC1C(=O)N(c2ccccc2)N(c2ccc(O)cc2)C1=O (stereo unspecified) | ? | 5.62µM* | ? | 4.47µM* | ?
CN(C)CCn1c(NC(=O)c2ccc(Cl)cc2)nc2ccccc21 | -23.0% | 1.41µM* | ? | 1.12µM* | 7.6%
CN(CC(=O)Nc1ccccc1Cl)C(=O)COC(=O)c1ccc(Cl)nc1 | 1.6% | . | 22.2% | . | -2.8%
Cc1ccccc1N=C(NO)c1nonc1N | -7.1% | 6.4% | 0.0% | 3.0% | 2.7%
Cc1ccc(C)c(N(CC(=O)NC2CCCC2)C(=O)CNC(=O)c2cccs2)c1 | -7.7% | -1.7% | -3.7% | -0.7% | -4.1%
CCSc1n[nH]c2nc3c(c(=O)n12)C1(CCCCC1)Cc1ccccc1-3 | 5.17µM* | -2.6% | 0.0% | -12.0% | -3.2%

Screening data: PubChem, National Center for Advancing Translational Sciences (NCATS)
